# Laboratory results: the supplement of paper PMC6555819
# Test system: FXR:RXRa (NR concentration 270 nM, RXRa partner concentration 90 nM)
# Assay: PBM binding z-score (relative to random genomic background probes); higher = stronger binding; sequences stand for … in GC…GCGATTGACAGCGTAGAATGAAGG
# Outline: (§1)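 Binding z-scores take random background probes as their reference. They come from custom Agilent 4×180K protein-binding microarrays incubated 1 h with ligand-free nuclear receptor dimers, with antibodies against each partner (one per run) detecting binding. Scanned fluorescence was regression-normalized.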
row,Sequence,PBM binding z-score
1,CCTACTGGGCAAAAGGTCATTGATTCCAATGCTC,4.38
2,CAGCCTAGATCAGGGCCAGTATAGGAGGAACGTT,-0.83
3,ACTAGTTGGTCAGCTGAGGTCACACAGAATTCGG,3.75
4,GCAGACAGGTTAAACGCAGGTAACTCAGGGTGGC,0.61
5,TCATATGGGTAATACAGGTGAAAGTCGGCATCTA,0.355
6,GCAGACAGGTAAAACGCAGGTAACTCAGGGTGGC,-0.253
7,CGTCAAAGTTCAATGTAACGTAACAGAAAGCAGC,6.08
8,GGTACGAGGGCAAGTTGATAGCAGAGTTTGATGG,0.998
9,TAGCCCAGGTCATTCAGGGGCCAGTATAGAAAGC,5.03
10,AGAATGCGGTTATTAAGATCAGGGAATTGCGGTC,-0.258
11,GCTTACGAGTCAAAGGTTATAGCATGAATAGAAT,2.49
12,GCAGACAGGTGAGACGCAGGTAACTCAGGGTGGC,-0.153
13,CCTACTGGGCTAAAAAGGTCATTGATGCCGATAA,3.31
14,CAGCCTAGGTCAGGGCCAGTCTAGGAGGAACGTT,1.43
15,CCGACTGAGGCAAAGGTTACCATACTCAGTACGA,0.7
16,GATACAGGGTCAAAGCCAGAGTACGCGTATTGAT,7.15
17,ATACCAAGGTGATCGTGAGGTCGGTGATACTAAC,0.882
18,CCGCCTGGGGCAAGGTTACCATAACGCACAGCCA,0.284
19,CCAGACAGGTGAGAAGGTAACTGAGCCTCGATTA,-0.0558
20,CGAACTAGGACATTGACAGGACAGTGAATAGTAA,-0.0957

row,Sequence,PBM binding z-score
1,CAGACTAGGTCACAGAGGTCAAAGTCCGTGCGTA,6.87
2,GCGACTGGGGCATCAGTAGGTTACCATAACTTAA,-0.329
3,CCTGCTAGGTCAAGGTCAGCTAATCTACAGTATG,4.87
4,CCGACTGGGGCAGAGAGGTTACCATACCATCCGG,-0.137
5,TCTTGTAGATCAACAGGTGGTTAAGAAAGATCGA,-0.0557
6,CCTATTGGGCCAAAGGTCATTGATTCCAATGCTC,4.7
7,CCTGCTAGGTCATGGTCAGCTCATCTACAGTATG,3.3
8,TCAAGCAGGCCAGAGGGTCACTCAAGAGGTACGG,1.15
9,ACAGACAGGTGATCAAGGTAACTCAGGCTATCAT,0.0446
10,CCCGAAAGGTCGGTTGAGGTGAGTATACGGATAA,3.38
11,TATACAGGGTCAATGGCCAGAGTACGAATGTCGA,5.92
12,CCTACTGGGCTAAAGGTCATTGATTCCAATGCTC,4.68
13,CCTGCTAGGTCCTGGTCAGCTAATCTACAGTATG,-0.334
14,TCTGCTAGGTCAGTAGGTCAGCTAACGAGCTGCC,1.81
15,TCTTGTAGATCAGCAGATTAAGAAAGCTGGCCAA,-0.0778
16,GCTTACGGATCAAAGGTTATAGCATGAATAGAAT,1.93
17,ACTCGGAGGACAAAGGGCAGAGCTACGCCAGTGA,0.0109
18,GGAACGAGAGCATTCGAGTTGATAGCATGGCGAT,-0.374
19,GCTTGTAGATCATGGTTAAGAAAGACTAAGCTAA,-0.444
20,CGAACTCGGTCAAGGACAGTGAATCTCCGCACGC,0.923

# Test system: LXRa:RXRa (NR concentration 270 nM, RXRa partner concentration 90 nM)
# Assay: as above
# Outline: as §1
row,Sequence,PBM binding z-score
1,CCTACTGGGCAAAAGGTCATTGATTCCAATGCTC,5.09
2,CAGCCTAGATCAGGGCCAGTATAGGAGGAACGTT,-0.998
3,ACTAGTTGGTCAGCTGAGGTCACACAGAATTCGG,3.32
4,GCAGACAGGTTAAACGCAGGTAACTCAGGGTGGC,1.65
5,TCATATGGGTAATACAGGTGAAAGTCGGCATCTA,1.4
6,GCAGACAGGTAAAACGCAGGTAACTCAGGGTGGC,-0.37
7,CGTCAAAGTTCAATGTAACGTAACAGAAAGCAGC,5.08
8,GGTACGAGGGCAAGTTGATAGCAGAGTTTGATGG,0.455
9,TAGCCCAGGTCATTCAGGGGCCAGTATAGAAAGC,4.14
10,AGAATGCGGTTATTAAGATCAGGGAATTGCGGTC,-0.138
11,GCTTACGAGTCAAAGGTTATAGCATGAATAGAAT,3
12,GCAGACAGGTGAGACGCAGGTAACTCAGGGTGGC,-0.129
13,CCTACTGGGCTAAAAAGGTCATTGATGCCGATAA,3.96
14,CAGCCTAGGTCAGGGCCAGTCTAGGAGGAACGTT,0.988
15,CCGACTGAGGCAAAGGTTACCATACTCAGTACGA,1.19
16,GATACAGGGTCAAAGCCAGAGTACGCGTATTGAT,4.59
17,ATACCAAGGTGATCGTGAGGTCGGTGATACTAAC,0.302
18,CCGCCTGGGGCAAGGTTACCATAACGCACAGCCA,0.783
19,CCAGACAGGTGAGAAGGTAACTGAGCCTCGATTA,-0.104
20,CGAACTAGGACATTGACAGGACAGTGAATAGTAA,-0.0769

row,Sequence,PBM binding z-score
1,CAGACTAGGTCACAGAGGTCAAAGTCCGTGCGTA,6.52
2,GCGACTGGGGCATCAGTAGGTTACCATAACTTAA,-0.299
3,CCTGCTAGGTCAAGGTCAGCTAATCTACAGTATG,3.95
4,CCGACTGGGGCAGAGAGGTTACCATACCATCCGG,0.273
5,TCTTGTAGATCAACAGGTGGTTAAGAAAGATCGA,0.0664
6,CCTATTGGGCCAAAGGTCATTGATTCCAATGCTC,5.15
7,CCTGCTAGGTCATGGTCAGCTCATCTACAGTATG,2.63
8,TCAAGCAGGCCAGAGGGTCACTCAAGAGGTACGG,0.997
9,ACAGACAGGTGATCAAGGTAACTCAGGCTATCAT,-0.068
10,CCCGAAAGGTCGGTTGAGGTGAGTATACGGATAA,2.22
11,TATACAGGGTCAATGGCCAGAGTACGAATGTCGA,5.45
12,CCTACTGGGCTAAAGGTCATTGATTCCAATGCTC,4.85
13,CCTGCTAGGTCCTGGTCAGCTAATCTACAGTATG,-0.452
14,TCTGCTAGGTCAGTAGGTCAGCTAACGAGCTGCC,1.55
15,TCTTGTAGATCAGCAGATTAAGAAAGCTGGCCAA,-0.0855
16,GCTTACGGATCAAAGGTTATAGCATGAATAGAAT,2.43
17,ACTCGGAGGACAAAGGGCAGAGCTACGCCAGTGA,0.0817
18,GGAACGAGAGCATTCGAGTTGATAGCATGGCGAT,-1.05
19,GCTTGTAGATCATGGTTAAGAAAGACTAAGCTAA,-0.5
20,CGAACTCGGTCAAGGACAGTGAATCTCCGCACGC,0.427
